A selection: hits, their analogues and other compounds. The true share with any hit is near 9.3%.
ELG1 genotox – qHTS screen for small molecules that induce genotoxicity in human embryonic kidney (HEK293T) cells expressing luciferase-tagged ELG1. HEK293T ELG1-luciferase reporter, luminescence, 16 h. Potency, µM (top dose mostly 46 µM), without a hit: at the highest dose activity change, positive = activation, usual class: activators. hit rate 1.3% among 330,000. AID 504466, 2011; note: % of control where 0% means no effect; nearly all actives have a fitted effect of over 60% in size
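Luminescence read-out: rising ELG1-luciferase signal, reflecting elevated ELG1 protein under genetic stress, flags genotoxic compounds. Cells were treated for 16 hr at 37 °C before ONE-Glo detection.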
NPC1 promoter act – qHTS Assay for NPC1 Promoter Activators; Potency, µM (doses to about 9.22 µM), without a hit: top-dose activation, most hits filed as activators; hit rate 2.4% among 320,000; Huh7 NPC1 promoter luciferase reporter, 24 h; note: % of control where 0% means no effect; nearly all actives have a fitted effect of over 60% in size
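Luciferase expression driven by the NPC1 promoter was measured in stably transfected Huh7 cells after a 24 h compound incubation, using a luciferase reagent and a luminescence read.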
Rab9 promoter act – qHTS Assay for Rab9 Promoter Activators | AID 485297, 2010 | hit rate 2.8% among 320,000 | Potency, µM (highest dose often 9.22 µM), for the others: at the top dose activation, negative = inhibition, usual class: activators | Huh7 Rab9 promoter-luciferase reporter, luminescence, 24 h; note: % of control where 0% means no effect; nearly all actives have a fitted effect of over 60% in size
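Huh7 reporter line, Rab9 promoter upstream of luciferase. Compound exposure 24 h at 37 °C in reduced-serum medium with 10% FBS. Read-out: luminescence.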
FLuc counter – qHTS profiling assay for firefly luciferase inhibitor/activator using purifed enzyme and Km concentrations of substrates (counterscreen for miR-21 project). Luciferin 4-monooxygenase (Photinus pyralis), P08659. purified FLuc, Km substrates, luminescence inhibition. Potency, µM (doses to about 57.5 µM), for the others: top-dose activity change, negative = inhibition, most hits filed as inhibitors. hit rate 6.9% among 360,000. AID 588342, 2011;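 note: plate controls were vehicle for no effect and reference inhibitor for full effect; nearly all actives have a fitted effect of over 55% in size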
Target sequence (P08659 whole entry, looked up): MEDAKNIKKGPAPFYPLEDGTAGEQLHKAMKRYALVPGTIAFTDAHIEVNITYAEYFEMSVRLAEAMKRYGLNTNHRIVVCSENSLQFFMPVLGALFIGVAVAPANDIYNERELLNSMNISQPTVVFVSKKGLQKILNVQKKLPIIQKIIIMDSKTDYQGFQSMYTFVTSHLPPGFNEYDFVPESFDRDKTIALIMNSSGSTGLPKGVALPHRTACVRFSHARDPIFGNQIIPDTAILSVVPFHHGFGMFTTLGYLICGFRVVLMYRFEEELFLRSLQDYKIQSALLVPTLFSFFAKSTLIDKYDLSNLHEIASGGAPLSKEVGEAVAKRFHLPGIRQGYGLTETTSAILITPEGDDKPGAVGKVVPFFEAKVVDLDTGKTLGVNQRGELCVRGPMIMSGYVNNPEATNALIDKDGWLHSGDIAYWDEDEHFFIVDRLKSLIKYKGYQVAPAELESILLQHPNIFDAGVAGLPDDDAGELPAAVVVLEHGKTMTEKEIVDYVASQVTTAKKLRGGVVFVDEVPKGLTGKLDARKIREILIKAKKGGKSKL
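Purified P. pyralis luciferase (10nM final) with 10uM D-luciferin and 10uM ATP (Km levels) in 50mM Tris acetate pH 7.5, 10mM Mg acetate, 0.01% Tween-20, 0.05% BSA; qHTS 6-point titration, ~60 µM downward; luminescence read.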
ELG1 repair inh – qHTS screen for small molecules that inhibit ELG1-dependent DNA repair in human embryonic kidney (HEK293T) cells expressing luciferase-tagged ELG1; HEK293T ELG1-luciferase reporter, luminescence, 16 h; DNA damage induced by 5-fluorouridine; Potency, µM (series often up to 46.1 µM), for the others: at the highest dose activity change, negative = inhibition, hits mostly inhibitors; hit rate 2.3% among 330,000; AID 504467, 2011; note: % is set by controls: 0 for no effect and ±100 for the full control effect; nearly all actives have a fitted effect of over 55% in size
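Step one: seed 2,000 cells per well. Step two: pin-transfer compound or DMSO alongside 5-fluorouridine. Step three: incubate 16 hr, 37 °C, 5% CO2. Step four: add ONE-Glo, wait 30 min, read luminescence.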
SMN2 splice enh – qHTS Assay for Enhancers of SMN2 Splice Variant Expression; HEK293 SMN2-luciferase splicing reporter, luminescence, 30-36 h; Potency, µM (highest dose often 46.1 µM), for inactives: at the top dose activity change, positive = activation, hits mostly activators; hit rate 2.8% among 210,000; note: % of control where 0% means no effect; nearly all actives have a fitted effect of over 55% in size
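qHTS luciferase splicing reporter: luminescence rises when SMN2 exon 7 is included in transfected HEK293 cells. Compound exposure lasted 30-36 h at 37C, with 4.5 mM final sodium butyrate as control, followed by a ONE-Glo read.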
The depositor's hits bear a star; [ ] = dose if it differs, or a comment. Calls come from the whole dose curve; as a rule, active = well fitted curve in the direction sought with a large enough effect; inconclusive = small, poorly fitted or top-dose-only effect, or another doubt; inactive = no such curve, though single readings can be large; an effect the other way counts as inactive or inconclusive. Potency is the fitted concentration of half-maximal effect.

O=C(Nc1ccc(Cl)c(Cl)c1)Nc1ccccc1O was read as ELG1 genotox inconclusive, NPC1 promoter act 3.98µM*, Rab9 promoter act 3.98µM*, FLuc counter 6.01µM* and ELG1 repair inh inconclusive.
`COc1ccc(C(=O)NCC(=O)c2ccccc2)cc1` gave ELG1 genotox 9.2µM*, NPC1 promoter act 2.82µM*, Rab9 promoter act 3.55µM*, FLuc counter 12µM* and ELG1 repair inh inconclusive.
`O=C(Nc1ccc(Cl)cn1)c1ccc2nccnc2c1` gave ELG1 genotox inconclusive, NPC1 promoter act 1.58µM*, Rab9 promoter act inconclusive, FLuc counter 12µM* and ELG1 repair inh inconclusive.
Screening CC(=O)Nc1nc(COc2ccc3ccccc3c2)cs1 returned ELG1 genotox inconclusive, NPC1 promoter act 2.82µM*, Rab9 promoter act 6.31µM*, FLuc counter 12µM*, ELG1 repair inh inconclusive and SMN2 splice enh 3.7%.
For CCCCn1c(NCc2ccc(OC)cc2O)nc2ccccc21 the results were FLuc counter inconclusive and SMN2 splice enh -25.0%.
O=C(/C=C/c1cccs1)c1ccc([N+](=O)[O-])cc1 was read as ELG1 genotox 2.0%, NPC1 promoter act -0.4%, Rab9 promoter act 9.2%, FLuc counter 4.26µM* and ELG1 repair inh inconclusive.
Screening O=C(N/N=C/c1cccnc1)c1ccccc1 returned ELG1 genotox 9.5%, NPC1 promoter act 16.4%, Rab9 promoter act 10.9%, FLuc counter inconclusive and ELG1 repair inh inconclusive.
`Cc1ccc(-c2cc(-c3ccc4c(c3)OCO4)c(C#N)c(N)n2)o1` gave ELG1 genotox 5.7%, NPC1 promoter act -3.1%, Rab9 promoter act 2.8%, FLuc counter -9.9%, ELG1 repair inh 20.6µM* and SMN2 splice enh 13.4%.
For S=c1[nH]nc(-c2cc(-c3ccccc3)n[nH]2)n1/N=C/C=C/c1ccco1 the results were ELG1 genotox 4.9%, NPC1 promoter act -2.8%, Rab9 promoter act -0.5%, FLuc counter 13.5µM* and ELG1 repair inh 3.2%.
`O=C(CSc1nc2ccsc2c(=O)n1-c1ccc(Cl)cc1)NCc1ccc(Cl)cc1` gave FLuc counter -11.0%.
For COc1ccc(Cl)cc1C(=O)Nn1c(-c2cccs2)nc2ccccc2c1=O the results were ELG1 genotox 0.5%, NPC1 promoter act -0.2%, Rab9 promoter act -8.2%, FLuc counter -2.2%, ELG1 repair inh 6.51µM* and SMN2 splice enh 29.3%.
`N/C(=N\c1nc2ccccc2o1)NC(=O)c1cccc(Br)c1` gave ELG1 genotox 3.2%, NPC1 promoter act 4.5%, Rab9 promoter act -6.5%, FLuc counter 1.0% and ELG1 repair inh 18.8%.
CN(C)c1ccc(NC(=S)NCC2CCCO2)cc1 (stereo not given) was read as ELG1 genotox inconclusive, NPC1 promoter act 17.4%, Rab9 promoter act 23.0%, FLuc counter inconclusive, ELG1 repair inh inconclusive and SMN2 splice enh 12.6µM*.
`COc1cc(OCC(=O)NC(C)C)cc2c1C(=O)O[C@@H](C)CCCC(=O)CCCCC2` gave ELG1 genotox -12.9%, NPC1 promoter act 3.6%, Rab9 promoter act -4.9%, FLuc counter 0.4% and ELG1 repair inh -8.3%.
CC(C)c1nnc(NC(=O)c2nc(S(=O)(=O)Cc3ccccc3F)ncc2Cl)s1 was read as ELG1 genotox -5.0%, NPC1 promoter act -43.6%, Rab9 promoter act -52.2%, FLuc counter 0.5% and ELG1 repair inh inconclusive.
`CC1CCCCC1NC(=O)NC(=O)COC(=O)c1nccnc1N` (stereo not given) gave ELG1 genotox 0.8% and ELG1 repair inh 0.6%.
For CCCNC(=O)c1ccc2c(c1)ncn2-c1cc(C)cc(C)c1 the results were ELG1 genotox 0.1%, NPC1 promoter act -12.2%, Rab9 promoter act 2.2%, FLuc counter 2.1%, ELG1 repair inh inconclusive and SMN2 splice enh -27.7%.
For COc1cc(/C=N/N(c2ccccc2)c2ccccc2)ccc1O the results were ELG1 genotox 0.5%, NPC1 promoter act -0.6%, Rab9 promoter act -0.5%, FLuc counter 19µM* and ELG1 repair inh -2.7%.
O=C(CS(=O)(=O)c1ccccc1)N1CCCCC1 was read as ELG1 genotox 6.7%, NPC1 promoter act 1.1%, Rab9 promoter act 7.1%, FLuc counter 0.4% and ELG1 repair inh inconclusive.
`COc1ccc(/C=C2\CCC(C3CCCC3)C2=O)cc1Cn1cccn1` (stereo not given) gave ELG1 genotox 11.9%, NPC1 promoter act -1.4%, Rab9 promoter act -4.5%, FLuc counter inconclusive, ELG1 repair inh -20.8% and SMN2 splice enh -23.2%.
Screening Cc1ccc(S(=O)(=O)Nc2ccccc2CNc2ccccn2)cc1 returned ELG1 genotox 2.4%, NPC1 promoter act -0.7%, Rab9 promoter act 1.7%, FLuc counter -14.5%, ELG1 repair inh inconclusive and SMN2 splice enh -13.4%[1.84 µM].
COc1ccc(CNC(=O)c2ccc(-c3ccccc3)cc2)cc1 was read as ELG1 genotox inconclusive, NPC1 promoter act inconclusive, Rab9 promoter act inconclusive, FLuc counter inconclusive, ELG1 repair inh inconclusive and SMN2 splice enh 2.2%.
Cc1nn(-c2ccccc2)c2nc(-c3ccccc3)cc(C(=O)N3CCOCC3)c12 was read as ELG1 genotox -8.3%, NPC1 promoter act -5.4%, Rab9 promoter act -1.2%, FLuc counter 1.7%, ELG1 repair inh inconclusive and SMN2 splice enh -7.0%.
`Cc1sc2ncnc(N3CCN(C(=O)c4ccco4)CC3)c2c1C` gave ELG1 genotox -15.9%, NPC1 promoter act -8.9%, Rab9 promoter act -8.1%, FLuc counter -3.6%, ELG1 repair inh 11.6µM* and SMN2 splice enh -28.0%.
For Cc1cc(N2CCC(C)CC2)n2nc(C)c(-c3ccccc3)c2n1 the results were ELG1 genotox -8.5%, NPC1 promoter act -3.1%, Rab9 promoter act -7.5%, FLuc counter -9.7%, ELG1 repair inh 0.8% and SMN2 splice enh -19.9%.

Compound activity: PubChem BioAssay, National Center for Advancing Translational Sciences (NCATS)
